Reference: PubChem BioAssay (NCATS)
Calls of active or inactive are those of the source. The call rests on the fitted dose curve.

Tests used:
Experiment in all cases: Confirmatory Screen for Target Class Profiling of Small Molecule Inhibitors of Methyltransferases (AID 1745852); on activity change, negative = inhibition: on the % scale 0 is the no-effect control and ±100 the full control effect
[1] = molecular target: Catechol O-methyltransferase (Homo sapiens) (UniProt P21964); conditions: MTase-Glo luminescence, SAH detection, recombinant enzyme; measured here: COMT max response; stronger effect = lower value
[2] = molecular target: Guanidinoacetate N-methyltransferase (Homo sapiens) (UniProt Q14353); conditions: MTase-Glo luminescence, SAH detection, recombinant enzyme; activity change, negative = inhibition: at 57.3 µM (top of the series) unless noted; series mostly up to 57.3 µM
[3] = molecular target: Nicotinamide N-methyltransferase (Homo sapiens) (UniProt P40261); conditions: MTase-Glo luminescence, SAH detection, recombinant enzyme; measured here: NNMT max response; stronger effect = lower value
[4] = molecular target: Phenylethanolamine N-methyltransferase (Homo sapiens) (UniProt P11086); conditions: MTase-Glo luminescence, SAH detection, recombinant enzyme; measured here: PNMT max response; stronger effect = lower value
Potency means the concentration at half of the fitted maximal effect.

Chain of Phenylethanolamine N-methyltransferase (Homo sapiens) (P11086 whole entry, looked up): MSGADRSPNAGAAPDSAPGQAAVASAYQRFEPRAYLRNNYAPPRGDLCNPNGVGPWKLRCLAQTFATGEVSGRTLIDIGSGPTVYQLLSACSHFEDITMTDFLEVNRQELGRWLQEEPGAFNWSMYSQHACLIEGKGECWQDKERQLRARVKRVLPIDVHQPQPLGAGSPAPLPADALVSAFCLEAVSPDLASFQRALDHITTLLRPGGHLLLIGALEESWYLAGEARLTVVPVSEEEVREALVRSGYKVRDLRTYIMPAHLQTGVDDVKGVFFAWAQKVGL
Chain of Catechol O-methyltransferase (Homo sapiens) (P21964 whole entry, looked up): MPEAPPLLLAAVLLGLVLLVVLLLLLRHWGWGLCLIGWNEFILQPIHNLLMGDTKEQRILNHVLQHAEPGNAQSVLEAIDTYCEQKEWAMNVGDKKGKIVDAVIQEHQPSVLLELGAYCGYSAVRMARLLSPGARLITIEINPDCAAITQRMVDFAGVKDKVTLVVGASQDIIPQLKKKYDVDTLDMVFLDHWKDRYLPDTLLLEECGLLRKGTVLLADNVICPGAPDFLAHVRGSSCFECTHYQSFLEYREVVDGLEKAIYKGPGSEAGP
Chain of Nicotinamide N-methyltransferase (Homo sapiens) (P40261 whole entry, looked up): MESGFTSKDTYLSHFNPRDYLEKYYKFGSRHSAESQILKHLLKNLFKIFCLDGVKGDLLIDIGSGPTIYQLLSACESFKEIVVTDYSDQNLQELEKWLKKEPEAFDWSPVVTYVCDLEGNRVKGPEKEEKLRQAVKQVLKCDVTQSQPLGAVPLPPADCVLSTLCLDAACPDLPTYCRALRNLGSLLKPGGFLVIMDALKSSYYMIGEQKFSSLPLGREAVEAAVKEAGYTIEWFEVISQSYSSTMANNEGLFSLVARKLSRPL

| Compound | activity [1] | activity change, negative = inhibition [2] | activity [3] | activity [4] | Potency [2] |
| --- | --- | --- | --- | --- | --- |
| CCCC1c2cccn2CCN1C(=O)Nc1ccc(Br)c(C)c1 (stereo not given) | -4.66% | -2.02% | -7.57% | -6.57% |  |
| CNc1cc(C2CC(NC(=O)COc3ccc(Cl)cc3C)C2)nc(N)n1 (stereo not given) | 7.09% | 2.13% | -5.16% | 6.12% |  |
| COc1ccc(CN2C(=O)c3cc4sccc4n3CC2(C)C(=O)NC2CCC(C)CC2)cc1OC (stereo not given) | -5.8% | 0.162% | -79.1% | -7.08% |  |
| CCCC1c2cccn2CCN1C(=O)Nc1ccc(Br)cc1F (stereo not given) | -8.21% | -4.98% | -17% | -10.2% |  |
| Cc1ccc(NS(=O)(=O)c2ccc3[nH]c(=O)[nH]c3c2)cc1F | -8.47% | -6.18% | -16.3% | -45.9% |  |
| COCc1cc(NCCCNc2cccnc2)ncn1 | -19.2% | -12.2% | -14.1% | -21% |  |
| CCc1cccc(NC(=O)Cn2c(=O)oc3cc(S(=O)(=O)N4CCCCC4)ccc32)c1 | 1.79% | 0% | -2.82% | -33.8% |  |
| COc1ccccc1N1CCN(S(=O)(=O)c2cccc3c2C(=O)c2ccccc2C3=O)CC1 | -3.23% | 2.86% | -1.31% | -8.85% |  |
| CCCNc1cc(N2CCC(CCC(=O)NCCN3CCCCCC3)CC2)ncn1 | 7.42% | 8.04% | -8.06% | 0.426% |  |
| COc1ccc(CCNC(=O)c2ccc3c(=O)nc4c(-c5ccccc5)n[nH]n4c3c2)cc1OC | -11.8% |  | -10.5% | -12.5% | 0.0961 µM (active) |
| CCCC1c2cccn2CCN1C(=O)Nc1ccc(F)cc1F (stereo not given) | -4.42% | 1.31% | -4.75% | -3.85% |  |
| CCCCN1C(=O)c2cc(C(=O)NCCc3ccccc3Cl)nn2CC1(C)C(=O)NC1CCCC1 (stereo not given) | 0.497% | 0% | -0.43% | -2.62% |  |
| CN(CCCNC(=O)CCCc1nnc2n3nc(-c4ccccc4)nc3c3ccccc3n12)Cc1ccccc1 | 2.29% | 0% | -6.15% | 3.41% |  |
| COc1ccc(CCN2C(=O)c3cc4occc4n3CC2(C)C(=O)NC2CCCCCC2)cc1OC (stereo not given) | -3.67% | -1.83% | -64.2% | -5.31% |  |
| CCCn1c(=O)c2cc(F)ccc2n2c(SCc3c(F)cccc3Cl)nnc12 | 4.81% | 0.239% | -24.8% | 0.382% |  |
| CCCC1c2cccn2CCN1C(=O)Nc1ccccc1C(F)(F)F (stereo not given) | -12.1% | -8.26% | -18.7% | -13.3% |  |
| OCC1(Cc2ccccc2)CCCN(Cc2cn[nH]c2-c2ccc(F)cc2)C1 (stereo not given) | 5.88% | 4.38% | 0.855% | 5.69% |  |
| COc1cccc(CN2CCCC3(CNc4ccccc4[S+](=O)([O-])N3)C2)c1 (stereo not given) | -4.83% | -8.51% | -12.2% | -3.23% |  |
| O=C(c1ccc(C(F)(F)F)cc1)N1CCCC(C(=O)N2CCC(c3nc4ccncc4[nH]3)CC2)C1 (stereo not given) | 9.15% | 6.72% | -28.9% | 9.23% |  |
| O=C(c1ccc2c(=O)nc3c(-c4ccc(Cl)cc4)n[nH]n3c2c1)N1CCN(Cc2ccccc2)CC1 | -8.28% | 1.01% | -22.4% | -11.1% |  |
| CCN(CC)CCNC(=O)CCc1nnc2n(CCc3ccccc3)c(=O)c3ccccc3n12 | -2.93% | 1.05% | -10.6% | 3.34% |  |
| COc1cccc(CNC(=O)c2sc(=S)n3c2[nH]c(=O)c2cc4c(cc23)OCO4)c1 | -25.7% |  | -43.7% | -28% | 42.9 µM (active) |
| CC(C)Cn1c(=O)c2ccccc2n2c(CCC(=O)N3CCN(c4ccccc4F)CC3)nnc12 | 2.07% | 0% | -58.2% | -8.56% |  |
| Cc1cccc(N2CCN(C(=O)CCc3nnc4n(CC(C)C)c(=O)c5ccccc5n34)CC2)c1C | 4.82% | 2.51% | -69.8% | 4.08% |  |
| N#Cc1ccccc1-c1cc2c(ccn2Cc2ccncc2)c(N2CCOCC2)n1 | -6.69% | -0.304% [at 85.7 µM] | -6.24% | -4.65% |  |
| CC1CCCCN1CCCNC(=O)Cn1ccc2cc(S(=O)(=O)N3CCCCC3)ccc21 (stereo not given) | 1.36% | 0% | 0.0396% | -0.622% |  |
| Cc1ccc(Cn2c(=O)c3ccccc3n3c(CCC(=O)NCCN4CCCC4)nnc23)cc1 | -6.32% | -1.98% | -16.1% | -2.34% |  |
| COc1ccc(CN2CCCC(COc3ccccc3C(=O)NC3CC3)C2)c(OC)c1 (stereo not given) | 4.91% | 4.18% | 1.02% | 1.19% |  |
| COc1ccc(-c2n[nH]n3c2nc(=O)c2ccc(C(=O)NCc4ccc(OC)c(OC)c4)cc23)cc1 | -3.17% | 0.217% | 0.962% | 0.793% |  |
| CCN(CC)CCNC(=O)CCc1nnc2n(Cc3ccc(C)cc3)c(=O)c3ccccc3n12 | -5.02% | -3.03% | -14.5% | 0.867% |  |
